Reference: PMC13494018
A number with no mark means an inactive call. The rule behind the calls is not given here.

Legend:
[1] = biological target: control:Baker_PD-L1, Q9NZQ7
Chain of control:Baker_PD-L1, Q9NZQ7 (Q9NZQ7 whole entry): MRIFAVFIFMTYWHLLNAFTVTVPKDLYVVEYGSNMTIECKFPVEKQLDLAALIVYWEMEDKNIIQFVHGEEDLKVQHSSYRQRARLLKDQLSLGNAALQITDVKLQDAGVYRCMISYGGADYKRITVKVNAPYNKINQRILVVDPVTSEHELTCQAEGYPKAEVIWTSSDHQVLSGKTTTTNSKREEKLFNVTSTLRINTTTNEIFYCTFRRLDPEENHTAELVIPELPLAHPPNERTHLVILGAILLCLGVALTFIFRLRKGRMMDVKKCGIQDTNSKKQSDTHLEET

B1: design_391_ca6baf5d-2451-47ba-bffc-fc886679966a_158_dldesign_0_cycle1_af2pred (protein)
chain: AEEKRKKAQELYEKAIAEAKELAKKGDIGALLKVTMDAAKEILELDPSLEPLAEALRKQGTALAQEAIAAAIAAAA
CD276, Q5ZPR3
Chain of CD276, Q5ZPR3 (Q5ZPR3 whole entry): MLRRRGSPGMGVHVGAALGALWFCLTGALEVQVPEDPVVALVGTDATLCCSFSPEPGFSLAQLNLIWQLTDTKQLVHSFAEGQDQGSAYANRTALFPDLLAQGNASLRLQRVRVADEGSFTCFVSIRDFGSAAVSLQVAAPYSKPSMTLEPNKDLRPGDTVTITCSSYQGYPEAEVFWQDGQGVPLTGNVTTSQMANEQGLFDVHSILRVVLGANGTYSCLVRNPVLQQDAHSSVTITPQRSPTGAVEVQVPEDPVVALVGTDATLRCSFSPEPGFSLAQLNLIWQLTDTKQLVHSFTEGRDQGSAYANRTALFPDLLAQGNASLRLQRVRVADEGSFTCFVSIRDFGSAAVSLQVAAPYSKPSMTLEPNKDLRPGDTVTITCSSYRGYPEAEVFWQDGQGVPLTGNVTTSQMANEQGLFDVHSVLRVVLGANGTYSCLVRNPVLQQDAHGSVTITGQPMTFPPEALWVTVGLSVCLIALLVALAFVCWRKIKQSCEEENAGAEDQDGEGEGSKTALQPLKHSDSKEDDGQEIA
  binding in a display sort: not found

B2: Pdl1_binder_AF2_65 (protein)
chain: ETVRVDATTKETALALMEMGEKAGLKVVIGLTSKEDAEEVAEIAKKKGKFEVFHI
[1]
  binding in a display sort: not found

B3: Pdl1_binder_AF2_52 (protein)
chain: IKEKIEELEKKAEEEVEEAKKLDKEEANKKLNKLSTEIYIEAIQVNDEEFRKKAVEILTKIAKESKELGLEEAEKAASSFAEELKEKL
[1]
  binding in a display sort: not found

B4: d4r5_design_ppi_497_dldesign_0_cycle0_af2pred (protein)
chain: KKEEVRKITEEAIEKMRTVEPEEAVNAVQDAQFEMQGLAPTAETRRKVARLASEAARLVATGEKVEEGIEKLREAGEYLIESL
VTCN1, Q7Z7D3
Chain of VTCN1, Q7Z7D3 (Q7Z7D3 whole entry): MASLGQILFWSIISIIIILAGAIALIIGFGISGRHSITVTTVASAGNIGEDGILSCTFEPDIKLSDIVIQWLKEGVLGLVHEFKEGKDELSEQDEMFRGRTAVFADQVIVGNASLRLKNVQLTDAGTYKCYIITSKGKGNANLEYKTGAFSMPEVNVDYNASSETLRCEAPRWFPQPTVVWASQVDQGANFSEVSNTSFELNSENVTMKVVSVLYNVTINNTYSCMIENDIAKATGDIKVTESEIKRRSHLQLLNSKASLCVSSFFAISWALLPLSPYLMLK
  binding in a display sort: not found

B5: design_391_ca6baf5d-2451-47ba-bffc-fc886679966a_219_dldesign_0_cycle1_af2pred (protein)
chain: AEAERRREEVIREAREAAERLREAGREASPELRALAEATAQTVLLLVEGGEANSPELGLRVAERALELARRTLEEVRAG
CD276, Q5ZPR3
  binding in a display sort: not found

B6: Pdl1_binder_AF2_92 (protein)
chain: PKVVVEADTEEEAEKMAKKFREMGAEAEIEGKTVVATSDSEELIKLIAVIARDRGLKAEVIP
[1]
  binding in a display sort: not found

B7: Pdl1_binder_AF2_37 (protein)
chain: SETTLKETAKLIEVMAKDRGEFVKIEAKGDKIVLYTKTEEGAKKINKEGSKLAKSVGVEFEAKVA
[1]
  binding in a display sort: not found

B8: Pdl1_binder_AF2_49 (protein)
chain: SKKVRFQAYQASAEVIAKEVGGYVVSTGPDKVVIAAPTEEAAEKARKALDELGKAFGFGYEVFVA
[1]
  binding in a display sort: not found

B9: design_391_ca6baf5d-2451-47ba-bffc-fc886679966a_164_dldesign_0_cycle1_af2pred (protein)
chain: AGKVGELAAETLKVAAEARRVAAELPEIREEVTARTSRLVAEAFRAALSGTDEDTAKRALEELKRLLEEARELLEEA
CD276, Q5ZPR3
  binding in a display sort: not found

B10: Pdl1_binder_AF2_12 (protein)
chain: MHRTVTVKNEAEAIAAVIEAYHSGEKLTIVTDSEEIAKKAERLNKQLGGNATFEV
[1]
  binding in a display sort: not found

B11: Pdl1_binder_AF2_76 (protein)
chain: MYEVVIEGEKSVAEFIKLIAEQLGAEAEVEGDKAVIRTERREDAERLAEAAKRFGAEAEVRE
[1]
  binding in a display sort: binds (active)

B12: Pdl1_binder_AF2_87 (protein)
chain: ERREELEAIAKATESLAELLELGEKDPEVRKAALRAAQIVAERLAERAEELGAEEAAELLRKAAEDPENALRYVREAAEKLRAEAEAL
[1]
  binding in a display sort: not found

B13: Pdl1_binder_AF2_30 (protein)
chain: MSKRDELLTKALEYLQKATKLVYEHDPETAREIAHHFSKAVADPEKAEEELEKALELAEKAAAEMERGEELRELMEKAKEYVLEYVKL
[1]
  binding in a display sort: not found

B14: Pdl1_binder_AF2_45 (protein)
chain: MIVHIETPTRDLQLFLKLYAEEKGFKVVEAGETSLVIESDLPREKVEKFIRIAEAMGAKVEVEE
[1]
  binding in a display sort: binds (active)

B15: Pdl1_binder_AF2_64 (protein)
chain: EEEEKKEKANLLRVEAAQKLSLVAEALPEVREKALEAIRKIFDKETIEEGVELAREIAERVAAEGTEEQARLAREAVEKAEEALKLEK
[1]
  binding in a display sort: not found

B16: Pdl1_binder_AF2_95 (protein)
chain: LEEERREFEEVLERLLEVAEEDPEVRERAEEMVRRAREVAEREGVAAGAAEAAVGALRIASEASEEVRKRYLELASELQAIGQRVVRA
[1]
  binding in a display sort: not found

B17: Pdl1_binder_AF2_79 (protein)
chain: KREEALRKAAEAAVKAMEMAKKASDEAKVEIMEHFSRAMRAIKEGDFEEAIRHLRKAAEVAEEKVGKEVGEFIREAAREVERIA
[1]
  binding in a display sort: not found

B18: Pdl1_binder_AF2_18 (protein)
chain: DEETRREIAEHLLRVAKKDQGLVDAEIEGDKVRVKAKTEEQYEKGKIAAEAAAAIVGGEAEAEIV
[1]
  binding in a display sort: not found

B19: Pdl1_binder_AF2_43 (protein)
chain: SAIEKTKEKIRQLFESAGVEVEDIEVEGDTITVHVKEDTEAARQAALLANVYAEDKVGLKVVLEA
[1]
  binding in a display sort: not found

B20: Pdl1_binder_AF2_3 (protein)
chain: MEKAEERKKWLLEKLKELGVEVKEISLDGHVVITGAKSEEALKGAESLVKMFGLFLGVEAKVEVV
[1]
  binding in a display sort: not found

B21: Pdl1_binder_AF2_6 (protein)
chain: SDELRVEAVQVAQEASVAIARAERAVAEGDAEEIRRAAEELERAARRAEEQAERLEEAGDKGMAEFLRRVVERAREAAARARRAAEEL
[1]
  binding in a display sort: not found

B22: Pdl1_binder_AF2_22 (protein)
chain: YRIAIFFPSREKAEEWAAEARAAGRLVRYLTNLMVVEVDSEEEARAVAAEAEALGAATVFLD
[1]
  binding in a display sort: not found

B23: Pdl1_binder_AF2_7 (protein)
chain: DKESAAKKAIQLLEIARERVVADPAAAKAFKEAAKLVEVMLKDAGADEEKAEKVEEKAEKAADAYAAGDKETADKYYEEAVELVKEAA
[1]
  binding in a display sort: not found

B24: design_391_ca6baf5d-2451-47ba-bffc-fc886679966a_175_dldesign_0_cycle1_af2pred (protein)
chain: DEKLKKAEELAKQAAKATLTPTGKAEFDKLANEAMKLVSQLFKEDPAKGQKAAKALSEAIDQAKANAALAAAAA
CD276, Q5ZPR3
  binding in a display sort: not found

B25: Pdl1_binder_AF2_2 (protein)
chain: SIEEMVEEMEKLLEEAAKIVPEIKELLEKAKEIAKKAIEIAKKKGNGEAVAKIFRDMAEMTLRAAKFDKKGAENAALLMIKRAEDIAE
[1]
  binding in a display sort: not found

B26: Pdl1_binder_AF2_72 (protein)
chain: DEMDKLKVEAMKYGSKAIKIASEKDEELAERAAEALSLAMTDPEKGAKELRKIAEELEEKGLPEAAEYLRKAADYFERYAKLLKE
[1]
  binding in a display sort: not found

B27: Pdl1_binder_AF2_8 (protein)
chain: YKLVVEAPNEKIAEQIKEIAESIGAKAEIEGMKVVIEADDKQTIEFIKLYAEEKGAKVLEIT
[1]
  binding in a display sort: binds (active)

B28: Pdl1_binder_AF2_33 (protein)
chain: MEEAKRVAEQMALMMRAAGEEASVEVEGDKITIYYKGDDESLWEVAESVAEKIEEKYGVEVEVVR
[1]
  binding in a display sort: not found

B29: Pdl1_binder_AF2_61 (protein)
chain: MYVVVAKGTEQQAKLFALIARDRGHEAEVEGDTAVVKTDDLEEAEKLAELARELGMEAEVIE
[1]
  binding in a display sort: not found

B30: Pdl1_binder_AF2_93 (protein)
chain: REEKIEKVREAAEEAKKAGAIEDYEIEGDEVKFYRKDWKPESLLIVMKAAQVAALEGFKPTIVKS
[1]
  binding in a display sort: not found

B31: Pdl1_binder_AF2_5 (protein)
chain: EEDLEKLVELARKALEHIKRAAEYSKEDESKMAEELAKAVALASEISKIDVEVAKLVLKAVNAVMKGDRLEEGVKLAEEALKRAEEKK
[1]
  binding in a display sort: binds (active)

B32: Pdl1_binder_AF2_85 (protein)
chain: EARELVKEAVEKFEKAAEEALKDFEKAEKLAKEALEKLYEAAKLDPSLRPVYQEAALHLVKALAHDDDPEKASEELKKAAEVAKKELE
[1]
  binding in a display sort: not found

B33: Pdl1_binder_AF2_66 (protein)
chain: REQIYEQFLELAKAEAREFPGVVDVSREGDTLIVTTKTEEAAKEFEKRLQPIADSVGVKLETKVA
[1]
  binding in a display sort: not found

B34: Pdl1_binder_AF2_73 (protein)
chain: DEARDEAITELMLVASRALKAGPALAEAVELLLEAIHLAVEGRLEEAAELAERAAELAREAGDEEVAEEAERAAELARRAAEEEE
[1]
  binding in a display sort: not found

B35: Pdl1_binder_AF2_51 (protein)
chain: MEVIYADTKEEATMKVMEALSRGVAREDILVYLKDAKDAEKLAKVWGVTAKLA
[1]
  binding in a display sort: not found

B36: Pdl1_binder_AF2_86 (protein)
chain: MRLTIGIAETEEEAEELARRFREEGVEDFVVVTDLEEAVAIAREAGVPTTILAPKGFDTKALLKAAMELNEAGIPTSVQHIP
[1]
  binding in a display sort: not found

B37: Pdl1_binder_AF2_13 (protein)
chain: MYVLVAKADENEARFLKLMAEKLGVKAEVEGDIVTFVSDDKEAIEIIRRFLEKEGRVISFEE
[1]
  binding in a display sort: not found

B38: design_391_ca6baf5d-2451-47ba-bffc-fc886679966a_206_dldesign_0_cycle1_af2pred (protein)
chain: DWQAVALQAAEAAAQAAKEDPENAALFNEAAHLLLLAVARPETALELTEKALKLAEKAAKTGSELAKKAYELTKEALELLKAA
CD276, Q5ZPR3
  binding in a display sort: not found

B39: Pdl1_binder_AF2_91 (protein)
chain: DEKFKKIKKMAKVFSESTGKEIEVEKKGDEFIITAKDADEATYQAAKLLKARAEDLGVKARFKEA
[1]
  binding in a display sort: not found

B40: Pdl1_binder_AF2_35 (protein)
chain: SLKEKAEKHIEEAEKLAKKVGELADKEKAEKAIELLKKGTPESIVEAIALLDQLAKEEKENKEEVRKLASEAIVAAMKAAALLDAAEE
[1]
  binding in a display sort: not found
